# Rows were chosen to be rich in hits. Some 27% of all compounds tested hit in one or more screens of this group.
# CYP2C9 inhib: blocks human cytochrome P450 2C9. inhibition, % at 5 µM. P11712. AID 777. CYP2C9 Supersomes, luciferin-H conversion, luminescence. 96,000 compounds, 20% hits;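 active means blocking of liver enzyme CYP2C9 beyond about 50% at 5 µM, limit read from the data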
# sEH inhibitor: soluble epoxide hydrolase (human) inhibition; AID 707; 91,000 compounds, 0.34% hits; recombinant human sEH enzymatic activity assay; P34913; inhibition, % at 2 µM; in the data active means inhibition above about 80%
# Target sequence (P34913 whole entry, looked up): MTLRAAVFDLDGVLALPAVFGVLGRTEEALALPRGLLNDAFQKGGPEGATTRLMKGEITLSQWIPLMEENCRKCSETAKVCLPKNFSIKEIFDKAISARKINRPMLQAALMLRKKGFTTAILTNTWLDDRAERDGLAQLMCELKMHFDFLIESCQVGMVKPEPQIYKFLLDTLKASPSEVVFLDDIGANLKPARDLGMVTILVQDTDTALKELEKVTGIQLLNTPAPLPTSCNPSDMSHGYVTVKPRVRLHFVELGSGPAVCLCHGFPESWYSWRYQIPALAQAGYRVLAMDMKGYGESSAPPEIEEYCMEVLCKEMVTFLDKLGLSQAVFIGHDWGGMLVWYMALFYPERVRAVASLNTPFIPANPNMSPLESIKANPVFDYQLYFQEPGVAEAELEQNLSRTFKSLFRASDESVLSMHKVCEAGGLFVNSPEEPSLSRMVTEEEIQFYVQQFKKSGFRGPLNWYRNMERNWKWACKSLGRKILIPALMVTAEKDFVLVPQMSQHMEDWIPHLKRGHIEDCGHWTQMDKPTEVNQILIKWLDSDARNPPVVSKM
# CYP2C19 activ: cytochrome P450 2C19 (human) activation; activation factor at 5 µM; recombinant CYP2C19, luciferin-H EGE luminescence; hits give high values; 0 = fully inhibited enzyme, 1 = untreated enzyme; 96,000 tested, under 10 active; P33261;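 active means activation factor of at least 2 at 5 µM in the primary screen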;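 further: 0 = wells with 2.5 mM tranylcypromine and 1 = vehicle-only wells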
# CYP2C9 activ: CYP2C9 (human) activation. activation factor at 5 µM. AID 1024. recombinant CYP2C9, luciferin-H conversion, luminescence; hits give high values; factor 1 = untreated enzyme, 0 = blocked. P11712. 96,000 compounds, 1.4% hits;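 active means activation factor of 2 or more for CYP2C9 at a 5 µM dose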;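 further: 0 = sulfaphenazole-blocked wells and 1 = vehicle-only wells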
# CYP2C19 inhib: human CYP2C19 inhibition | P33261 | CYP2C19 Supersomes, luciferin-H EGE luminescence, 30 min | inhibition, % at 5 µM | 96,000 compounds, 21% hits;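 active means CYP2C19 inhibition above a set limit at 5 µM in the primary screen, cut at about 50% in these data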;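 further: plate controls were negative control wells for no effect and 2.5 mM tranylcypromine positive control for full effect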
# sEH activator: increases human soluble epoxide hydrolase activity | 91,000 compounds, 0.04% hits | AID 717 | purified human sEH enzymatic activity, activator screen | activation, % at 2 µM | P34913; in the data active means activation above about 37%
# Numbers without * were called inactive; . = not tested or not shown.
SMILES,CYP2C9 inhib,sEH inhibitor,CYP2C19 activ,CYP2C9 activ,CYP2C19 inhib,sEH activator
COC(=O)c1cc(OC)c(OC)cc1NC(=S)N1CCC(C(N)=O)CC1,-19.0,-1.1,1.1,1.2,-9.1,-1.5
CC12CCC(C(=O)NCCN3CCCCC3)(CC1=O)C2(C)C (stereo unspecified),-21.9,5.6,1.2,1.2,-23.2,-3.1
O=C(NNC(=O)c1cccnc1)Nc1ccc(Cl)c(Cl)c1,8.1,6.9,0.6,0.9,37.7,-8.0
CCNCC(O)COCC(O)CNCC (stereo unspecified),6.4,0.1,1,0.9,4.8,2.5
O=C(Oc1ccccc1)N1CCN(c2ccc(F)cc2)CC1,-7.7,8.0,0.2,1.1,84.9*,-7.8
Cc1cc(C)c2c(-n3cccc3)c(C(=O)NNS(=O)(=O)c3ccccc3)sc2n1,96.5*,0.6,0.7,0,33.3,1.8
COC(=O)c1sc2ncccc2c1OCc1cccc(Cl)c1,2.1,-9.8,1,1,-2.5,8.9
CCOCCSC1=C(C#N)C(c2cccs2)C(C(C)=O)=C(C)N1 (stereo unspecified),83.4*,-0.6,0.1,0.2,89.6*,1.8
CCc1ccc2oc(=O)cc(CN3CCOCC3)c2c1,28.9,-9.1,0.4,0.7,64.8*,9.3
Cc1ccc(S(=O)(=O)NCC(=O)OCC(=O)Nc2ncc(Cl)cc2Cl)cc1,13.0,0.9,0.7,0.9,25.7,-0.8
O=C(NCc1ccco1)C1(c2ccc(Br)cc2)CCCC1,70.0*,-7.3,0.7,0.3,30.8,6.7
O=C(/C=C/c1ccc(-c2ccccc2[N+](=O)[O-])o1)c1ccc(Br)cc1,12.8,0.3,0.8,0.9,21.3,2.5
Cc1nn(Cc2ccccc2)c2c1C(c1ccc(Cl)cc1)C(C#N)=C(N)O2 (stereo unspecified),.,4.6,.,.,.,-3.2
O=C(Nc1ccccc1)c1ccc(S(=O)(=O)NCC2CCCO2)cc1 (stereo unspecified),11.2,.,1,0.9,2.8,.
CCc1ccc2[nH]c(=O)c(CN(CCN3CCOCC3)C(=O)Nc3ccccc3F)cc2c1,51.9*,.,0.5,0.5,49.7,.
O=C(c1cccs1)N1CCc2c([nH]c3ccccc23)C1c1ccc(Cl)cc1 (stereo unspecified),51.4*,2.1,0.8,0.5,23.1,-1.4
COCCN(C(=O)CNC(=O)c1cccs1)C(C(=O)NC1CCCCC1)c1ccco1 (stereo unspecified),-5.6,2.3,0.9,1.1,6.4,-2.0
Cc1nc(SCc2cccc(F)c2)[nH]c(=O)c1C#N,74.8*,.,1,0.3,-2.1,.
OCCOc1nnnn1-c1ccccc1,10.3,-10.0,1,0.9,-3.3,13.1
O=C(c1cncc(Br)c1)N1CCCc2ccccc21,39.7,7.4,0.4,0.6,62.2*,-4.3
COC(=O)c1ccccc1NC(=O)CN1CCC(n2nnc3cc(C(F)(F)F)ccc32)CC1,82.3*,-6.9,0.3,0.2,69.5*,8.4
Cc1cc(=O)[nH]c(SCCCOc2ccccc2Cl)n1,29.1,14.9,0.5,0.7,45.3,-15.2
Cn1c(=NCC(O)COc2ccccc2)sc2ccccc21 (stereo unspecified),43.8,-11.1,0,0.6,95.4*,10.8
Cc1noc(COc2ccccc2OCC(N)=O)c1Cl,16.4,-21.1,0.7,0.8,29.5,23.2
N#CC(C#N)=c1ccc2c(c1)NC1(CCCCC1)N=2,56.0*,-9.8,0.7,0.4,29.5,13.2
SMILES,CYP2C9 inhib,sEH inhibitor,CYP2C19 activ,CYP2C9 activ,CYP2C19 inhib,sEH activator
CN(C)S(=O)(=O)c1cccc(C(=O)N(Cc2ccc(F)cc2)Cc2ccco2)c1,50.8*,-0.1,0.9,0.5,5.8,2.7
COc1ccc(NC2(c3ccc(Cl)cc3)C(=O)c3ccccc3C2=O)cc1,.,-4.4,.,.,.,6.9
CCCNS(=O)(=O)c1cccn1-c1ncc(C(F)(F)F)cc1Cl,66.1*,0.0,0.5,0.3,50.9*,-0.6
CC(C)(C)C(=O)Nc1nnc(SCc2ccc(F)cc2)s1,78.0*,4.1,0.3,0.2,67.8*,-5.2
O=C1CCCN1C(=O)CCC(=O)N1CCCC1=O,-9.1,7.7,1.1,1.1,-8.2,-7.4
O=C(COC(=O)c1ccccc1NC(=O)c1ccco1)NCc1ccc2c(c1)OCO2,46.8,19.0,0.9,0.5,12.0,-19.9
CC1(C(=O)NCc2cccnc2)CCC(=O)N1Cc1cccs1 (stereo unspecified),8.0,.,0.5,0.9,51.5*,.
CSc1cc(-c2ccccc2)n(Cc2ccccc2Cl)c(=O)c1C#N,60.6*,-17.2,0.8,0.4,20.2,15.6
O=C(c1ccco1)N1CCN(c2ncnc3scc(-c4ccccc4)c23)CC1,38.0,-0.4,0.9,0.6,7.5,-0.1
CN(C)c1ccc(-c2nc3ccccc3n2C)cc1,32.9,4.9,0.4,0.7,56.0*,-5.2
CCOC(=O)c1cnc(SCC(=O)Nc2sc(C)c(C)c2C#N)nc1N,61.7*,5.4,0.8,0.4,17.8,-6.2
CCOc1ccccc1N1CCN(S(=O)(=O)CC)CC1,24.0,.,0.7,0.8,34.8,.
CCOC(=O)c1c(NC(=O)CSc2nnc(-c3ccccc3)o2)sc(C(C)=O)c1C,75.3*,6.3,0.6,0.2,38.5,-4.2
C=CCNc1nc(NCc2ccccc2)c(C#N)c2c1CN(C)CC2,38.1,-14.4,0.9,0.6,12.2,14.4
Cc1cccc(C2Nc3ccccc3C(=O)N2c2ccc(F)cc2)n1 (stereo unspecified),.,19.5,.,.,.,-18.6
O=C(NCc1ccccc1)c1ccc(S(=O)(=O)C(F)F)cc1,9.4,-16.3,0.3,0.9,68.2*,18.4
COc1ccc(S(=O)(=O)N(C)CC(=O)Nc2ccccc2SC)cc1Cl,-188.0,-6.4,0.7,2.9*,31.4,6.7
CCC(C)Oc1cccc(C(=O)Nc2ccccc2N2CCOCC2)c1 (stereo unspecified),73.1*,-10.5,0.3,0.3,67.9*,12.0
COc1ccc(-c2nc(CS(=O)CC(=O)NCc3ccco3)c(C)o2)cc1 (stereo unspecified),33.2,7.1,0.7,0.7,29.1,-8.1
Cc1ccc2c(Cl)cc(Cl)c(OCC(=O)NCc3ccco3)c2n1,-20.6,4.0,0.9,1.2,12.6,-4.4
Cc1ccc(C)c(C(=O)CSc2n[nH]c(-c3ccncc3)n2)c1,99.4*,.,0,0,98.3*,.
CCC(C)(C)c1ccc(OCCN2C(=O)NC(C)(C)C2=O)cc1,76.2*,2.5,0.1,0.2,89.0*,-0.4
O=C(OCc1nc2ccccc2s1)c1cccc(S(=O)(=O)N2CCOCC2)c1,64.7*,-9.3,0.4,0.4,60.3*,8.8
CC(C)OC(=O)CCC1(C(=O)O)CCC(=O)NC1 (stereo unspecified),-14.9,.,1.1,1.1,-12.5,.
O=C(c1ccccc1)N(c1ccccc1)C1C=CS(=O)(=O)C1 (stereo unspecified),17.4,-1.0,0.7,0.8,25.1,-0.7
COc1ccccc1-n1cnnc1SCC(=O)Nc1nc(C)c(Cl)cc1Cl,21.3,20.7,0.3,0.8,74.6*,-17.9
CCCCNC(=O)c1onc(CSc2ccc(C(C)C)cc2)c1C(=O)O,93.8*,-2.3,0.7,0.1,27.8,3.5
